Assay outcomes from PubChem BioAssay.
LDHA inh: qHTS assay for inhibitors of human lactate dehydrogenase. L-lactate dehydrogenase A chain (Homo sapiens), P00338. purified LDHA, NADH/diaphorase-resazurin fluorescence; hits give low values. activity change, % (values are at about 110 or 230 µM). 480,000 tested, 0.15% active; in the data active = activity change below about -30%; inconclusive = mostly about -25% to -30%;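 also: plate controls were DMSO wells for no effect and wells without enzyme for full effect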
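Human LDH5 at 2 nM final in Tris HCl pH 7.4 with 0.06 mM NADH and 0.2 mM pyruvate, reacted 5 minutes at room temperature. Remaining NADH coupled via diaphorase/resazurin; resorufin fluorescence read at 0 and 20 minutes, normalized to enzyme-free and DMSO wells.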
RGS4 inh: Inhibitors of Regulator of G Protein Signaling (RGS) 4: qHTS | Potency, µM (titrated, usually from 114 µM), for inactives: top-dose activity change, negative = inhibition, actives largely listed as inhibitors | AID 504845, 2011 | 390,000 tested, 0.039% active | Transcreener GDP fluorescence polarization, RGS4-accelerated GTP hydrolysis | Regulator of G-protein signaling 4 (Homo sapiens), P49798; also: potency is read from the fitted curve at half-maximal effect; % is scaled to controls: 0 for no effect and ±100 for the full control effect; nearly all actives have a fitted effect of over 75% in size
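MLSMR compounds (23 nl, pin-transferred) preincubated 10 min at room temperature with a 500nM (2x) first reagent, then RGS4 at 900nM (2x) plus Transcreener GDP mix added; fluorescence polarization (620/688 nm) read before and after 90 min at 30 °C.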
p53 reactivation: qHTS assay for re-activators of p53 using a Luc reporter. H1299 p53-A138V BP100-luciferase reporter, luminescence, 24 h. Potency, µM (series often up to 92.2 µM), for the others: at the top dose activity change, positive = activation, most hits filed as activators. 320,000 tested, 0.063% active. AID 504706, 2011; also: potency is read from the fitted curve at half-maximal effect; % of control where 0% means no effect; nearly all actives have a fitted effect of over 45% in size
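p53-null H1299 cells stably carrying temperature-sensitive p53-A138V and a BP100-luciferase reporter were pinned with compounds (4-point, 1:5 series) and held 24 hrs at 37 deg C. Luminescence was read 10 min after detection reagent.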
PTHR1 ag: qHTS for PTHR1 Agonists: Primary Screen. HEK293 GP2 PTHR1 cells, GloSensor cAMP luminescence, 1 h. Potency, µM (top dose mostly 115 µM), without a hit: at the top dose activation, usual class: activators. 410,000 tested, 0.075% active; also: potency is read from the fitted curve at half-maximal effect; nearly all actives have a fitted effect of over 55% in size
Target sequence (Q03431 whole entry, looked up): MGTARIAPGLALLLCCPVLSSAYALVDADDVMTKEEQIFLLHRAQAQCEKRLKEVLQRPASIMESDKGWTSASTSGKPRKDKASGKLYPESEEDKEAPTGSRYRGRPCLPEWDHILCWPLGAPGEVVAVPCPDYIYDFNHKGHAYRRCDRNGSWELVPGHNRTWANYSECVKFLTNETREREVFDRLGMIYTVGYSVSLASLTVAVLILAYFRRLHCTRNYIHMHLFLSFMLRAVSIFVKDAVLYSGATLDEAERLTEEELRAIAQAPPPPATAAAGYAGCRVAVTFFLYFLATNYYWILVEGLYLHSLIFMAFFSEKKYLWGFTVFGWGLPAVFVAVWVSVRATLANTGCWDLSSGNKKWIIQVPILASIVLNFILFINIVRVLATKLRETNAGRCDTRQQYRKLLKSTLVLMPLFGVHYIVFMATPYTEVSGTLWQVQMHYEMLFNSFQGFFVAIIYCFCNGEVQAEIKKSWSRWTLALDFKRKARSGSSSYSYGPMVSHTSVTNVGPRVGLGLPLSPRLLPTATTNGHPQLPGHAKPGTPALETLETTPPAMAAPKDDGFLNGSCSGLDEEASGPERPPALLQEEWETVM
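HEK-293-derived GP2 cells expressing PTHR1 and a GloSensor cAMP reporter, 3,000/well, plated overnight, given luciferin plus IBMX (each 0.5 mM as added) for 1 h at 37 °C, then compound for 1 h at 37 °C. Luminescence was read after 15 min at room temperature.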
BRCA1 expr up: qHTS Assay to Identify Small Molecule Activators of BRCA1 Expression | AID 624202, 2012 | Potency, µM (titrated, usually from 46.1 µM), inactives show top-dose activation, most hits filed as activators | MCF7-BRCA1-FFLuc reporter, luminescence, 48 h; response scale: scaled: vehicle 0%, 10 µM genistein 100% | 380,000 tested, 1.1% active; also: potency is read from the fitted curve at half-maximal effect; nearly all actives have a fitted effect of over 80% in size
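MCF7-BRCA1-FFLuc cells, 2000/well in phenol-red-free MEM, attached 2 h then treated 48 h at 37 C. Luciferase luminescence read 15 min after reagent; normalized to genistein maximum activation (10microM) and DMSO, concentration-response fitted.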
An asterisk follows results filed as active; i = inactive; ? = inconclusive; nt = no result given; [ ] = dose if it differs, or a comment. Rows were chosen to be rich in hits. Some 1.1% of all compounds tested hit in one or more screens of this group. Unless noted, calls follow the shape of the dose curve; as a rule, active = well fitted curve in the direction sought with a large enough effect; inconclusive = small, poorly fitted or top-dose-only effect, or another doubt; inactive = no such curve, though single readings can be large; an effect the other way counts as inactive or inconclusive.

SMILES | LDHA inh | RGS4 inh | p53 reactivation | PTHR1 ag | BRCA1 expr up
CN(C)c1cccc(C(=O)NNC(=O)CN2C(=O)C3CC=CCC3C2=O)c1 (configuration not stated) | 5 | -2% | 45µM* | -17% | 92%
CCCn1nnc(NC(=O)c2cccnc2Cl)n1 | -1 | 15% | -2% | -6%[57.5 µM] | -6%
CN(C)c1ccc(/C=N/NC(=O)c2ccc(N(C)C)cc2)cc1 | 2 | nt | nt | nt | nt
Cc1ccc(Nc2cc(C)c3c(O)cccc3n2)cc1C | -7 | -19% | ? | i | 5.6µM*
COc1ccc(C(=O)Nc2ccc(C(F)(F)F)n(C)c2=O)cc1 | -4 | -8% | ? | -5% | 11µM*
COC(=O)c1ccc(NC(=S)Nc2ccccn2)cc1 | -2 | -29% | ? | 0%[57.5 µM] | 93%
C[C@H](CO)N1C[C@H](C)[C@@H](CN(C)S(=O)(=O)c2cccc(F)c2)OCc2cn(nn2)CCCC1=O | -34* | nt | nt | -14% | 2%
Fc1ccc(-c2nnc(-c3ccc(Cl)cc3)o2)cc1 | -1 | 6% | ? | -51%[57.5 µM] | 2µM*
O=C1ON=C(c2ccc(Cl)c([N+](=O)[O-])c2)/C1=C/c1cccc([N+](=O)[O-])c1O | -31* | -7% | 29% | i | -2%
CC1CCN(C(=S)NCCc2ccccc2)CC1 | -1 | 5% | ? | i | 7.1µM*
CC1CCCC(NC(=O)/C=C/c2c(F)cccc2Cl)C1C (configuration not stated) | -10 | -10% | nt | -5% | 11µM*
COc1ccccc1C(=O)Nc1ccccc1SC(=O)c1ccccc1OC | 2 | -51% | 13µM* | -37% | -1%
CCOC(=O)C(NC(=O)Cc1coc2c(C)c(C)ccc12)C(=O)OCC | 8 | nt | nt | nt | nt
Nc1nnnn1/N=C/c1cc(Br)ccc1O | -47* | 8% | nt | -10% | -6%
CCOC(=O)c1cc(-c2ccccc2)sc1N | -4 | -50% | ? | i | ?
O=[N+]([O-])c1ccc(/C=N/N2CCCCC2)cc1 | 1 | -14% | ? | -4% | 10µM*
Cc1snc(SCC(=O)c2ccc([N+](=O)[O-])cc2)c1C#N | -4 | ? | ? | -2% | 8%
C=CCOc1ccc(/C=C2\N=C(SC)SC2=O)cc1 | 7 | nt | nt | nt | nt
O=C(N/N=C/c1cc(Br)cc(Cl)c1O)c1ccc2c(c1)OCO2 | -32* | ? | nt | -8% | -16%
CC1C(=O)CCN(CCO)C1C (configuration not stated) | -2 | nt | nt | nt | nt
Cc1cc(C)c(Cn2cnc(-c3ccc([N+](=O)[O-])cc3)c2)c(C)c1 | 0 | -51% | -3% | i | -14%
Cc1cc(NC(=O)CSc2nc3c(c(=O)n(C)c(=O)n3C)n2Cc2ccccc2C)ccc1F | 1 | nt | nt | nt | nt
CCN1CCN(c2nc(-c3ccccc3)nc3cc(OC)c(OC)cc23)CC1 | 9 | nt | nt | nt | nt
Clc1ccc(-c2cc3ccccn3c2)cc1 | 8 | nt | nt | nt | nt
N#Cc1ccc(COc2ccc3ccccc3c2CN2CCCCC2)cc1 | 2 | nt | nt | nt | nt
SMILES | LDHA inh | RGS4 inh | p53 reactivation | PTHR1 ag | BRCA1 expr up
N#Cc1cc(Br)ccc1OCc1ccccc1Cl | -4 | nt | nt | nt | nt
O=C(CCCCCN1C(=O)c2cccc3cccc(c23)C1=O)NC1CCS(=O)(=O)C1 (configuration not stated) | 1 | -31%[56.9 µM] | 1% | -7% | 16%
CC1CCCCN1C(=O)CSc1nnc(-c2ccco2)o1 (configuration not stated) | 2 | -15% | ? | 6% | 3.2µM*
O=c1c2cc(-c3ccccc3)sc2ncn1/N=C/c1ccco1 | -5 | -18% | ? | -10%[57.5 µM] | 11µM*
O=C(COC(=O)c1cc2ccccc2oc1=O)Nc1cccc(S(=O)(=O)N2CCCCCC2)c1 | -6 | 11% | ? | -46% | 8%
CCCn1nnc(NC(=O)c2ccc(Cl)cc2Cl)n1 | -3 | -6% | ? | -17% | 2.5µM*
CCc1ccc(OCC(=O)Nc2ccc3oc(-c4ccccc4)nc3c2)c(-n2cnnc2)c1 | -1 | nt | nt | nt | nt
Cc1cc(Cl)ccc1OCC(=O)N1CCN(c2ncccn2)CC1 | -2 | -29% | -6% | -7% | 10%
Cc1ccc(SCCC(=O)N2CCC(C)CC2)cc1 | -3 | 18% | ? | -34% | 10µM*
O=C(Nc1ccccn1)c1cc(-c2ccco2)nc2ccccc12 | 5 | nt | nt | nt | nt
O=C(NC1CCCC1)C1CC(c2ccc(F)cc2)=NO1 (configuration not stated) | 0 | -11% | 3% | i | 10µM*
Cc1cc(C)cc(N=c2c([N+](=O)[O-])nn(-c3ccc(Cl)cc3)n2O)c1 | -2 | -3% | 2% | -21% | -21%
COc1ccccc1NC(=O)c1ccc2snnc2c1 | 0 | -19% | -1% | -25% | 34%
CC(C)(C)Cc1nnc(NC(=O)c2ccc([N+](=O)[O-])cc2)s1 | -10 | 20% | ? | -27% | 5.6µM*
Cc1[nH]c2ccc(Br)cc2c1C(=O)CCl | -1 | nt | nt | nt | nt
CCOc1ccc2nc(S(=O)(=O)NC(=O)C3(C)CCN3C(=O)c3cc(C)n(C)n3)sc2c1 (configuration not stated) | -67* | nt | nt | i | 4%
Brc1ccccc1/C=N/Nc1ccc2ccccc2c1 | 6 | nt | nt | nt | nt
O=C(N/N=C/c1ccc(Cl)s1)c1ccc2ccccc2c1 | -15 | nt | nt | nt | nt
Cc1cc(SCC(=O)c2ccccc2)nc(C)n1 | -6 | -24% | 17% | -54%[57.5 µM] | 10µM*
CCn1cnc2cc(NCc3ccc(Br)cc3)ccc21 | 20 | -3% | ? | -10% | 4.5µM*
CC(=O)Oc1ccc2c(=O)c(-c3ccccc3)coc2c1 | -15 | -1% | ? | -39% | 7.9µM*
COc1ccc(/C=C/C(=O)C2(C)CCCCC2)cc1 | 3 | nt | nt | nt | nt
COc1ccccc1/C=C/C=N/n1c(-c2ccccn2)n[nH]c1=S | -1 | -13% | 25% | i | 11µM*
CN(C)c1cccc(N=C2C=C(N3CCOCC3)CC(C)(C)C2)c1 | -31* | -49% | -20% | i | 0%
O=C(NC1CCCCCCC1)c1ccc2ccccc2c1 | -5 | nt | nt | nt | nt
Cc1ccc(C)c(CNC(=O)Nc2ccccc2)c1 | -2 | 3% | ? | -3% | 7.1µM*
CC(C)C(NS(=O)(=O)Cc1ccc(F)cc1)c1cccs1 (configuration not stated) | -10 | nt | nt | nt | nt
